Reference: the supplement of paper PMC10849652
About 8,800 targets were measured; listed, in parts, are those with a hit and a random draw of the rest. About 0.5% of all pairs of compound and target were hits. Values without a mark were called inactive.

Key:
Assay in all cases: log2 fold change, soluble protein after heating vs DMSO (PISA); higher = thermal stabilisation; K562 lysate, 10 uM; active = over 0.2 and 3.5 SD of the protein, either way, in both replicates (recomputed)
[1] = compound: Cc1cn(-c2cc(NC(=O)c3ccc(C)c(Nc4nccc(-c5cccnc5)n4)c3)cc(C(F)(F)F)c2)cn1 [nilotinib]
Outline: (§1)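 Quantification was by TMTpro 16plex LC-MS/MS with equalised channel sums, applied to the supernatant after 21,000xg for 90 min. Samples were crude K562 extract at 1 mg/mL protein in PBS pH 7.4 with 1 mM MgCl2, treated with 10 μM compound for 30 min, heated for 3 min across 48°C-58°C, pooled and brought to 0.5% NP-40 at 4°C. Values are log-two fold changes in thermal stability relative to solvent controls, from duplicates.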

[2] = compound: Cc1nc(Nc2n[nH]c3c2CN(C(=O)N[C@H](CN(C)C)c2ccccc2)C3(C)C)c2sccc2n1
Outline: as §1

[3] = compound: Cc1nc(Nc2ncc(C(=O)Nc3c(C)cccc3Cl)s2)cc(N2CCN(CCO)CC2)n1 [dasatinib]
Outline: as §1

[4] = compound: Cc1ncc(-c2ccnc(Nc3ccc(S(C)(=O)=O)cc3)n2)n1C(C)C
Outline: as §1

[5] = compound: Cn1cc(-c2ccc3c(c2)CCN3C(=O)Cc2cccc(C(F)(F)F)c2)c2c(N)ncnc21
Outline: as §1

[6] = compound: Cn1cc(CNCC2CCN(c3ncc(C(=O)NO)cn3)CC2)c2ccccc21 [quisinostat]
Outline: as §1

[7] = compound: Cn1cncc1[C@@](N)(c1ccc(Cl)cc1)c1ccc2c(c1)c(-c1cccc(Cl)c1)cc(=O)n2C [tipifarnib]
Outline: as §1

[8] = compound: NC(=O)Nc1cc(-c2cccc(F)c2)sc1C(=O)N[C@H]1CCCNC1
Outline: as §1

[9] = compound: NC(=O)c1cnc(N[C@@H]2CCCC[C@@H]2N)nc1Nc1cccc(-n2nccn2)c1
Outline: as §1

[10] = compound: NC1(c2ccc(-c3nc4ccn5c(=O)[nH]nc5c4cc3-c3ccccc3)cc2)CCC1
Outline: as §1

Chain of UniProt Q99661 (Q99661 whole entry, looked up): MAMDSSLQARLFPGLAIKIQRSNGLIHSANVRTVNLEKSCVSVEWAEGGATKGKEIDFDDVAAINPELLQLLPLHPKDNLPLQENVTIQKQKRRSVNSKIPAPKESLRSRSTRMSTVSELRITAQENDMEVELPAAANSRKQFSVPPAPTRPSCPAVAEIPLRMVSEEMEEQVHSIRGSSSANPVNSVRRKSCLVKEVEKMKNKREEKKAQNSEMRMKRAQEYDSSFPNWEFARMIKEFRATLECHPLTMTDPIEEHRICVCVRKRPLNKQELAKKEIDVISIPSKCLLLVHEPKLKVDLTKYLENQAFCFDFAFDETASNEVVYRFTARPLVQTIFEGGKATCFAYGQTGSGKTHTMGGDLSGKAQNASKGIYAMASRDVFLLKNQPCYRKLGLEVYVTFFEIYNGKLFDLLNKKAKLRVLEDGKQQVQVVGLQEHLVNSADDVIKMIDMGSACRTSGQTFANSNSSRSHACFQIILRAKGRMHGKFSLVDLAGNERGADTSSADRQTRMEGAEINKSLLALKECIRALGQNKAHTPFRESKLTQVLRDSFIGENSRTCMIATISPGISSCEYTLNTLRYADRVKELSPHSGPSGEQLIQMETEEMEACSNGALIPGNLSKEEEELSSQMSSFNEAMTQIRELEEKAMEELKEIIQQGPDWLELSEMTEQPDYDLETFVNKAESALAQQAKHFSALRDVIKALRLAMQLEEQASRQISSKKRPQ
Chain of UniProt P34949 (P34949 whole entry, looked up): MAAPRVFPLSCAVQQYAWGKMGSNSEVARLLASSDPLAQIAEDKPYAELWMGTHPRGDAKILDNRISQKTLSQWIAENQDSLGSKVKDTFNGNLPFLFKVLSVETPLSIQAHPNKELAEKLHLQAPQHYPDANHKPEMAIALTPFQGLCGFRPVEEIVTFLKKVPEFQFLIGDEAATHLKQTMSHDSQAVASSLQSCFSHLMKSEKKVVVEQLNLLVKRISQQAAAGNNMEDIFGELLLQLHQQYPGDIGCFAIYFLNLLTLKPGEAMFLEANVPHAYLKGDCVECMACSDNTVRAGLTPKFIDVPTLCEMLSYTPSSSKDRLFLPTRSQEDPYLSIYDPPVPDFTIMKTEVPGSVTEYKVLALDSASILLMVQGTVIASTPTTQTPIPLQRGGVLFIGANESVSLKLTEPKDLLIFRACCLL
Chain of UniProt Q6P0Q8 (Q6P0Q8 whole entry, looked up): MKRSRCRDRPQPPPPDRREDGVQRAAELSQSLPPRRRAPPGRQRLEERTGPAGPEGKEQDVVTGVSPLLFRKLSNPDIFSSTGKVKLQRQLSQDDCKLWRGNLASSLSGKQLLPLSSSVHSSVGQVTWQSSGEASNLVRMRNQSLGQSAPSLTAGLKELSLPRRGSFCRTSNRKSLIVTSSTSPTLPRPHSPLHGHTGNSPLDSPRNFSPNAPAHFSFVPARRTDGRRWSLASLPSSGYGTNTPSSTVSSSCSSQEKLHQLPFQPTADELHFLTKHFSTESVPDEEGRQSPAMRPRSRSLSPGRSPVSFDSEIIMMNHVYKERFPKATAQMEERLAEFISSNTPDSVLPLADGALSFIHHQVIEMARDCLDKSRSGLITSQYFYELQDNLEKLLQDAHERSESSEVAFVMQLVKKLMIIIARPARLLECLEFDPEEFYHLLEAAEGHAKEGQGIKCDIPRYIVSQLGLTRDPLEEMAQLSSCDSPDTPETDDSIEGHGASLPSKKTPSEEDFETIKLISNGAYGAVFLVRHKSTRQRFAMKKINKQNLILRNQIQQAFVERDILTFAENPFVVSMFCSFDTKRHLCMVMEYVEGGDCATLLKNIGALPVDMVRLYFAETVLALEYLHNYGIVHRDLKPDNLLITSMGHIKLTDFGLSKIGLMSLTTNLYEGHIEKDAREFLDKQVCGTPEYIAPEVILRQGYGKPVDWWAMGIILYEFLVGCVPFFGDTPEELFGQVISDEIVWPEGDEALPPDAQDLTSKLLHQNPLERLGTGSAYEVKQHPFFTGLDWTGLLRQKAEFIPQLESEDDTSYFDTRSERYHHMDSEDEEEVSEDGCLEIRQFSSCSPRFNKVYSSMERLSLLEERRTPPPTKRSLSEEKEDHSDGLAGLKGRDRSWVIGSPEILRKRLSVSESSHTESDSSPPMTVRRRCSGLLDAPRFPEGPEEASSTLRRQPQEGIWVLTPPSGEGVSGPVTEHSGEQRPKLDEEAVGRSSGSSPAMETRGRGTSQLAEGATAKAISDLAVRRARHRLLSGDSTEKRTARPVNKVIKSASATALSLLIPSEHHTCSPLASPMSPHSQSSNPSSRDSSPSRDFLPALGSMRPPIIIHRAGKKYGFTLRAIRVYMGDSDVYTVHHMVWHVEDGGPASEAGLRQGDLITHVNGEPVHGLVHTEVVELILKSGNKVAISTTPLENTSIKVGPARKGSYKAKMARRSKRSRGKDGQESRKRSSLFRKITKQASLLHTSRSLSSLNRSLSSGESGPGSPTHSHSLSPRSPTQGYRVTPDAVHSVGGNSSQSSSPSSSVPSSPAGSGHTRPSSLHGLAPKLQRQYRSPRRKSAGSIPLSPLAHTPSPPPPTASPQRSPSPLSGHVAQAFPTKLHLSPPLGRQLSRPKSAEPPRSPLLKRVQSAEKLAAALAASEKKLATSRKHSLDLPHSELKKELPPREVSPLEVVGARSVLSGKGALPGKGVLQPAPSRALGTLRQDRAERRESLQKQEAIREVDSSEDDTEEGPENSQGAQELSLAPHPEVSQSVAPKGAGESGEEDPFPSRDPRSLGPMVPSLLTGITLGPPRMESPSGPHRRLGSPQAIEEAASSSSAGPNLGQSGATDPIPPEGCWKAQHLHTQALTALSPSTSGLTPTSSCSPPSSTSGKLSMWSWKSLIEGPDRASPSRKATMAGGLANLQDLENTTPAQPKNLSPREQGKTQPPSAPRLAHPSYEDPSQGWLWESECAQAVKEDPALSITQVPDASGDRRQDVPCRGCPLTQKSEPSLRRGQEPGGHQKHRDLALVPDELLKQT
Chain of UniProt Q8N3R9 (Q8N3R9 whole entry, looked up): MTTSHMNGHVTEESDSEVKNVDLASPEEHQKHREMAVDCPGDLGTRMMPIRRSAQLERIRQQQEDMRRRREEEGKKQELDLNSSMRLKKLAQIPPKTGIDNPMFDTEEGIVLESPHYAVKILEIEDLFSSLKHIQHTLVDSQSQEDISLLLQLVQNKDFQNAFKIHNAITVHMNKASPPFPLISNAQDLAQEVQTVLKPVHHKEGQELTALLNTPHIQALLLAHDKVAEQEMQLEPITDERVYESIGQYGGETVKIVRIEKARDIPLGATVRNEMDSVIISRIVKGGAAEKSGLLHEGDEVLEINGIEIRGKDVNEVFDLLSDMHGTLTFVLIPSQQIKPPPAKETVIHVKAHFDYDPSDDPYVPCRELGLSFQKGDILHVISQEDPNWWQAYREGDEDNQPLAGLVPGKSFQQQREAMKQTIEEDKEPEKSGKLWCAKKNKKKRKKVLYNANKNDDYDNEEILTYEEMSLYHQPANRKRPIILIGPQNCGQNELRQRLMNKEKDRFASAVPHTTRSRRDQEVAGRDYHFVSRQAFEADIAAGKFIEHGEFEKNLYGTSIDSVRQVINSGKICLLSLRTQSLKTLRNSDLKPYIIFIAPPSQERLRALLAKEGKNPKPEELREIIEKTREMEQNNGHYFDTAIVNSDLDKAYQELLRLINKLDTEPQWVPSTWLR
Chain of UniProt P01116 (P01116 whole entry, looked up): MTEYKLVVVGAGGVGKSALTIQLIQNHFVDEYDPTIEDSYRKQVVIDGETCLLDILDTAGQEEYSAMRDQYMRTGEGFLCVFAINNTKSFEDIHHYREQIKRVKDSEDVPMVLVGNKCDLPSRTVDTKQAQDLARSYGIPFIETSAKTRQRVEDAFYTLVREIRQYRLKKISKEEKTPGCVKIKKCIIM
Chain of UniProt P07948 (P07948 whole entry, looked up): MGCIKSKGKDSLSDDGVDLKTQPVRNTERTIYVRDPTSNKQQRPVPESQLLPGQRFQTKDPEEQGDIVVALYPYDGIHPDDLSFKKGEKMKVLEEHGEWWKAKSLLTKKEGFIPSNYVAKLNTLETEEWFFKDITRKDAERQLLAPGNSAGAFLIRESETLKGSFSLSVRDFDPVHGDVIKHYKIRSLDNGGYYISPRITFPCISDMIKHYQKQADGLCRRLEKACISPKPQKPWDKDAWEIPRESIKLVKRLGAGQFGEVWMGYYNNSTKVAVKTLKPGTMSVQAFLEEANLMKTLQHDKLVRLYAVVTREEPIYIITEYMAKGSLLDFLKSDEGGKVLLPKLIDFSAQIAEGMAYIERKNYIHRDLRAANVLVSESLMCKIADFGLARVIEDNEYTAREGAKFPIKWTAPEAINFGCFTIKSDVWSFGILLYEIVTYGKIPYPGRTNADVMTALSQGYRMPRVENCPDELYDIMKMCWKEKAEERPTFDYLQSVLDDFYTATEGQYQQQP
Chain of UniProt A1L020 (A1L020 whole entry, looked up): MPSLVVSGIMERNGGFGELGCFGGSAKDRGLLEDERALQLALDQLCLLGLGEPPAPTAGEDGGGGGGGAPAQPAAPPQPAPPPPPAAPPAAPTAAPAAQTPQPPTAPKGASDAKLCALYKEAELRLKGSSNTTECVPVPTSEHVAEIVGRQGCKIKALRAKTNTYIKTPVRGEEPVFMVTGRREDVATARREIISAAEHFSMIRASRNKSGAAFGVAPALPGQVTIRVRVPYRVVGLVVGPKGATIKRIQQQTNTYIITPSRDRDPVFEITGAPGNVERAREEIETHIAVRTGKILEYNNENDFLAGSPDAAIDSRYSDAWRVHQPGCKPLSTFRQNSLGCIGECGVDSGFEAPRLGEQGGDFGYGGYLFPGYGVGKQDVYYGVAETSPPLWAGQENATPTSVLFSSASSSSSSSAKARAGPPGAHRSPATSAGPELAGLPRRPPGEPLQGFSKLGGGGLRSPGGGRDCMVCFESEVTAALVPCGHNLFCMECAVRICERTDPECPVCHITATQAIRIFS
Chain of UniProt Q9HD34 (Q9HD34 whole entry, looked up): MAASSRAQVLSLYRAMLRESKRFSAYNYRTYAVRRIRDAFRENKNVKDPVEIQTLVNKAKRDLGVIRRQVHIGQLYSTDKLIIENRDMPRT

| Target | log2 fold change [1] | log2 fold change [2] | log2 fold change [3] | log2 fold change [4] | log2 fold change [5] | log2 fold change [6] | log2 fold change [7] | log2 fold change [8] | log2 fold change [9] | log2 fold change [10] |
| --- | --- | --- | --- | --- | --- | --- | --- | --- | --- | --- |
| MACROD1 (UniProt Q9BQ69) | 0.036 | -0.099 | -0.066 | 0.021 | 0.055 | -0.083 | 0.005 | 0.022 | -0.006 | -0.024 |
| KIF2C (UniProt Q99661) | 0.013 | 0.009 | -0.021 | 0.002 | 0.028 | -0.068 | 0.003 | 0.035 | -0.01 | -0.005 |
| MARK1 (UniProt Q9P0L2) | 0.035 | -0.113 | -0.123 | -0.019 | 0.003 | 0.092 | 0.023 | -0.083 | -0.03 | -0.072 |
| LYRM4 (UniProt Q9HD34) | 0.009 | -0.031 | -0.061 | 0.052 | -0.028 | -0.093 | -0.028 | 0.054 | -0.036 | -0.005 |
| MED17 (UniProt Q9NVC6) | -0.011 | 0.036 | -0.033 | -0.116 | -0.014 | -0.033 | -0.075 | 0.019 | 0.038 | 0.005 |
| KNOP1 (UniProt Q1ED39) | -0.09 | 0.055 | -0.028 | -0.095 | -0.001 | -0.169 | -0.01 | 0.007 | 0.048 | -0.062 |
| MPI (UniProt P34949) | 0.002 | -0.02 | -0.035 | 0.019 | -0.022 | -0.025 | 0.009 | 0.029 | 0.016 | -0.026 |
| KIF14 (UniProt Q15058) | 0.003 | 0.042 | -0.035 | 0.033 | 0.007 | -0.139 | -0.046 | 0 | 0.001 | -0.024 |
| MIF4GD isoform 3 (UniProt A9UHW6) | -0.036 | 0.031 | 0.056 | -0.015 | 0.039 | -0.04 | 0.016 | 0.052 | -0.032 | -0.007 |
| KIFC3 isoform 6 (UniProt Q9BVG8) | – | – | -0.055 | – | -0.146 | -0.189 | – | 0.079 | – | -0.213 |
| MED12 isoform 2 (UniProt Q93074) | -0.017 | -0.025 | -0.024 | -0.009 | 0.01 | -0.05 | 0.005 | 0.034 | 0.019 | 0.002 |
| LRP1 (UniProt Q07954) | – | – | – | – | – | -0.936 (active) | – | 0.114 | 0.122 | – |
| MRC2 (UniProt Q9UBG0) | -0.001 | -0.055 | -0.201 | 0.26 | 0.073 | -0.056 | 0.083 | 0.144 | – | 0.068 |
| MDM1 (UniProt Q8TC05) | -0.073 | -0.008 | 0.015 | -0.149 | 0.056 | – | 0.006 | – | -0.005 | 0.061 |
| MRPL22 (UniProt Q9NWU5) | 0.04 | 0.017 | – | 0.03 | – | 0.025 | -0.003 | -0.001 | -0.073 | 0.081 |
| LEPROT (UniProt O15243) | – | – | – | – | – | -0.089 | – | 0.092 | -0.147 | 0.024 |
| LRRC7 (UniProt Q96NW7) | – | – | 0.059 | – | -0.043 | 0.128 | – | -0.009 | 0.069 | – |
| LRRC9 (UniProt Q6ZRR7) | – | – | – | – | – | -0.171 | – | -0.038 | – | – |
| LRRIQ1 (UniProt Q96JM4) | – | – | – | – | – | -0.518 | – | 0.242 | 0.019 | – |
| LRWD1 (UniProt Q9UFC0) | 0.026 | -0.05 | -0.055 | 0.017 | 0.02 | -0.132 | 0.007 | 0.053 | 0.017 | -0.033 |
| MANEA (UniProt Q5SRI9) | – | – | -0.003 | – | 0.046 | 0.046 | – | 0.05 | 0.01 | -0.044 |
| MBTPS1 (UniProt Q14703) | – | – | 0.106 | – | -0.101 | -0.053 | – | 0.026 | – | -0.045 |
| MFF isoform 2 (UniProt Q9GZY8) | -0.025 | -0.039 | -0.005 | 0.008 | -0.012 | 0.002 | -0.004 | 0.007 | 0.016 | -0.026 |
| MDM2 isoform 11 (UniProt Q00987) | – | – | – | – | – | -0.2 | – | -0.077 | – | -0.195 |

| Target | log2 fold change [1] | log2 fold change [2] | log2 fold change [3] | log2 fold change [4] | log2 fold change [5] | log2 fold change [6] | log2 fold change [7] | log2 fold change [8] | log2 fold change [9] | log2 fold change [10] |
| --- | --- | --- | --- | --- | --- | --- | --- | --- | --- | --- |
| LSM11 (UniProt P83369) | – | – | 0.266 | – | -0.049 | -0.114 | – | 0.049 | – | -0.037 |
| KIF21A (UniProt H0YI78) | 0.067 | -0.005 | 0.044 | 0.143 | 0.055 | – | -0.069 | – | 0.104 | 0.082 |
| KRI1 (UniProt Q8N9T8) | -0.099 | 0.02 | -0.025 | 0 | -0.014 | -0.125 | -0.073 | -0.006 | – | 0.06 |
| MAPK3 (UniProt H0YEX6) | -0.522 | 0.646 | – | 0.12 | – | – | 0.097 | – | – | – |
| MEX3A (UniProt A1L020) | 0.026 | -0.069 | -0.029 | -0.137 | -0.084 | – | 0.211 | – | – | – |
| MAP3K6 (UniProt O95382) | 0.122 | -0.023 | – | 0.006 | – | – | -0.011 | – | – | – |
| MAP3K4 isoform 2 (UniProt Q9Y6R4) | – | – | – | – | – | 0.009 | – | 0.112 | – | – |
| KIF18B (UniProt Q86Y91) | – | – | 0.073 | – | 0.076 | -0.025 | – | 0.17 | 0.025 | – |
| MEGF8 (UniProt Q7Z7M0) | – | – | -0.059 | – | -0.003 | 0.047 | – | -0.073 | – | -0.073 |
| KRAS isoform 2 (UniProt P01116) | – | – | -0.029 | – | -0.025 | 0.018 | – | 0.001 | -0.046 | 0.036 |
| KLC1 isoform 10 (UniProt Q07866) | – | – | – | – | – | – | – | – | – | -0.159 |
| MOCS3 (UniProt O95396) | -0.008 | -0.054 | -0.056 | 0.056 | -0.049 | -0.219 | 0.045 | -0.054 | – | -0.03 |
| MAP4K4 isoform 6 (UniProt O95819) | – | – | -0.01 | – | 0.115 | – | – | – | 0.021 | 0.083 |
| MARF1 (UniProt Q9Y4F3) | -0.064 | 0.024 | -0.031 | 0.031 | -0.03 | -0.053 | -0.062 | 0.088 | – | -0.035 |
| MAPK12 (UniProt P53778) | 0.082 | 0.048 | -0.057 | 0.085 | 0.375 (active) | 0.051 | -0.005 | -0.015 | – | -0.044 |
| MAST2 (UniProt Q6P0Q8) | – | – | 0.049 | – | 0.044 | -0.024 | – | 0.047 | -0.005 | -0.036 |
| LYN isoform 2 (UniProt P07948) | 0.125 | 0.143 | 0.438 | 0.257 | 0.061 | -0.111 | -0.615 | 0.748 | – | -0.053 |
| MAPK7 (UniProt Q13164) | – | – | – | – | – | -0.156 | – | -0.044 | 0.028 | 0.011 |
| MAP4K2 (UniProt Q12851) | – | – | 0.511 | – | 0.123 | -0.193 | – | 0.965 (active) | 0.159 | -0.062 |
| KMT2B (UniProt Q9UMN6) | – | – | 0.013 | – | 0.108 | 0.346 | – | -0.047 | – | 0.122 |
| LY6E (UniProt Q16553) | -0.141 | 0.031 | – | 0.056 | – | – | 0.033 | – | 0.08 | – |
| MAPKAP1 (UniProt Q9BPZ7) | 0.105 | -0.118 | -0.085 | 0.083 | -0.003 | -0.087 | -0.056 | 0.042 | – | -0.093 |
| KIF26A (UniProt Q9ULI4) | 0.035 | -0.013 | 0.003 | 0.01 | 0.014 | -0.092 | 0.226 | -0.078 | – | -0.091 |
| MPP5 (UniProt Q8N3R9) | 0.015 | -0.013 | 0.028 | -0.069 | 0.009 | -0.052 | 0.142 | 0.002 | – | -0.053 |
